Data published in PubChem BioAssay (EPA / NIEHS).
Records with an inconclusive call do not appear. Active and inactive are the calls of the source. How the source made its calls: active means hit-call score of the fitted dose curve at least 0.9, where 1 is the maximum; inconclusive means response in the unintended direction; inactive means score below 0.9.

Experiment: TOX21_p53_BLA_p4_viability: Viability Assessment in the Tox21 HCT-116 p53 Agonism Beta-lactamase Assay, Phase 4 (AID 2283597);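 further: hits lower the luminescence signal meaning cytotoxicity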
Description: TOX21_p53_BLA_p4 is a cell-based, single-readout assay that uses HCT116, a human intestinal cell line, […] in a 1536-well plate.TOX21_p53_BLA_p4_viability is an assay readout measuring cellular ATP content and detected with CellTiter-Glo Luciferase-coupled ATP quantitation.TOX21_p53_BLA_p4_viability used a type of viability reporter where loss-of-signal activity can be used to understand changes in the cell viability. Furthermore, this assay endpoint can be referred to as a secondary readout, because this assay has produced multiple assay endpoints where this one serves a viability function. To generalize the intended target to other relatable targets, this assay endpoint is annotated to the cell cycle intended target family, where the subfamily is cytotoxicity.
Thawing Method: Place 14 mL of pre-warmed thaw medium into a 15 mL of conical tub. Remove the vial of cells to be thawed from liquid nitrogen and thaw rapidly by placing at 37C in a water bath with gentle agitation for 1-2 minutes. Decontaminate the vial by wiping with 70% ethanol before opening in a biological safety cabinet. Transfer the vial contents drop-wise into 14 mL of thaw medium in a sterile 15-mL conical tub. Centrifuge cells at 900 rpm for 4 minutes and resuspend in thaw medium. Transfer contents to the T75 tissue culture flask containing Thaw Medium and place flask in a humidified 37C/5% CO2 incubator. Switch to growth medium at first passage.Propagation Method: Aspirate medium, rinse once in DPBS, add 0.25% Trypsin/EDTA and swirl to coat the cell evenly. Add an equal volume of Growth Medium to inactivate Trypsin after 2-3 minutes incubation at 37C. Centrifuge cells at 900 rpm for 4 minutes and resuspend in growth medium. Cell should be passage or fed at least twice a week.Assay Protocol: Harvest cells from culture in growth medium and resuspend in assay medium. 2.2 Dispense 4000 cells/5 uL/well into 1536-well black/clear bottom plates using a Multidrop dispenser. After the cells were incubated at 37C for 5 hours, 23 nL of compounds dissolved in DMSO were transferred to the assay plate by a PinTool resulting in a 217-fold dilution. Incubate the plates for 16 hours at 37C, 5% CO2. Add 1 uL of 6X LiveBLAzer FRET B/G (CCF4-AM) Substrate Mixture to each well using a BioRAPTR dispenser and incubate the plates at room temperature for 2 hours. Measure fluorescence intensity at 460 and 530 nm emission and 405 nm excitation by an Envision detector. Data is expressed as the ratio of 460nm/530nm emissions. Add 4 uL of Cell-titer Glo to each well using BioRAPTR and incubate the plates at room temperature for […]. For cell viability readout that measures cytotoxicity, 4 ul/well of CellTiter-Glo reagent was added into the assay plates using a Flying Reagent Dispenser. After 30 min incubation at room temperature, the luminescence intensity in the plates was measured using a ViewLux plate reader.

Row | Compound | outcome | AC50
1 | Cc1cc(O)c(Cl)cc1C | inactive | –
2 | Cc1nc2ccccc2s1 | inactive | –
3 | CCOC(=O)[C@H](CCc1ccccc1)N[C@@H](C)C(=O)N1CC2(C[C@H]1C(=O)O)SCCS2 | inactive | –
4 | Nc1nc(NC2CC2)c2ncn([C@H]3C=C[C@@H](CO)C3)c2n1 | inactive | –
5 | COC(=O)C(C)O (stereo not given) | inactive | –
6 | CO[C@H]1/C=C/O[C@@]2(C)Oc3c(C)c(O)c4c(O)c(c5c(nc6cc(C)ccn65)c4c3C2=O)NC(=O)/C(C)=C\C=C\[C@H](C)[C@H](O)[C@@H](C)[C@@H](O)[C@@H](C)[C@H](OC(C)=O)[C@@H]1C | inactive | –
7 | CC(=O)OCC1=C(C(=O)O)N2C(=O)[C@@H](NC(=O)Cc3ccccc3)[C@H]2SC1 | inactive | –
8 | CN[C@@H]1[C@@H](O)[C@@H](O[C@@H]2[C@@H](O)[C@H](O[C@H]3O[C@H](CN)[C@@H](O)[C@H](O)[C@H]3O)[C@@H](N)C[C@H]2NC(=O)C(O)CN)OC[C@]1(C)O (stereo not given in full) | inactive | –
9 | Nc1ccc(C(=O)O)c(O)c1 | inactive | –
10 | c1cc2c3c(c1)ccc1cccc(c13)C2 | inactive | –
11 | C=CCSSCCC | inactive | –
12 | O=c1c(O)c(O)c1=O | inactive | –
13 | CC(=O)c1ccc2ccc3ccccc3c2c1 | inactive | –
14 | C=CCC=CC | inactive | –
15 | CCCCNC(=O)NCCCC | inactive | –
16 | CC(C)Cc1ccc([C@H](C)C(=O)O)cc1 | inactive | –
17 | COC(=O)NN | inactive | –
18 | C=CCCCC | inactive | –
19 | Nc1ccc([N+](=O)[O-])c(N)c1 | inactive | –
20 | O=C(/C=C/c1ccc(O)c(O)c1)O[C@@H](C(=O)O)[C@@H](OC(=O)/C=C/c1ccc(O)c(O)c1)C(=O)O | inactive | –

Row | Compound | outcome | AC50
21 | CCNC(=O)[C@@H]1CCCN1C(=O)[C@H](CCCN=C(N)N)NC(=O)[C@H](CC(C)C)NC(=O)[C@@H](CC(C)C)NC(=O)[C@H](Cc1ccc(O)cc1)NC(=O)[C@H](CO)NC(=O)[C@H](Cc1c[nH]c2ccccc12)NC(=O)[C@H](Cc1cnc[nH]1)NC(=O)[C@@H]1CCC(=O)N1 | inactive | –
22 | N=C(N)c1ccc(C=Cc2ccc(C(=N)N)cc2O)cc1 | inactive | –
23 | CN1CCCN(C(c2ccccc2)c2ccc(Cl)cc2)CC1 (stereo not given) | – | 34.8 µM (active)
24 | O=C(O)CCc1ccccc1 | inactive | –
25 | CCc1ccc(CC)cc1 | inactive | –
26 | Cc1cc(O)ccc1N | inactive | –
27 | O=C(O)CCCCCCC(=O)O | inactive | –
28 | CC=C(Cl)Cl | inactive | –
29 | CCN(CC)CCNC(=O)COc1ccc(OC)cc1 | inactive | –
30 | CC(C)(O)c1ccccc1 | inactive | –
31 | CCCn1c(=O)[nH]c(=O)c2[nH]cnc21 | inactive | –
32 | CNC(=O)NC | inactive | –
33 | O=C(O)[C@H]1CN(C/C=C/P(=O)(O)O)CCN1 | inactive | –
34 | CCc1ccc(C(=O)C(C)CN2CCCCC2)cc1 (stereo not given) | inactive | –
35 | CCCSSC(CCO)=C(C)N(C=O)Cc1cnc(C)nc1N | inactive | –
36 | C#CCN[C@@H]1CCc2ccccc21 | inactive | –
37 | O=CC1CC=CCC1 (stereo not given) | inactive | –
38 | C[C@@H]1CC[C@@]2(OC1)O[C@H]1C[C@H]3[C@@H]4CC[C@H]5C[C@@H](O)CC[C@]5(C)[C@H]4CC(=O)[C@]3(C)[C@H]1[C@@H]2C | inactive | –
39 | CCCCCC(C)N (stereo not given) | inactive | –
40 | Cc1c(N=C=O)cccc1N=C=O | inactive | –
